Among all 33,000 compounds or so, about 70 (0.2%) were called active. Rule as the data show it: active = inhibition above about 30%; inactive = the rest. Not all results are given here.
Biological target: Coagulation factor XII (Homo sapiens) (UniProt P00748)
Experiment: human FXIIa protease inhibitors, primary screen, biochemical, single well (AID 701);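 also: 0% = enzyme with vehicle only and 100% = no enzyme blank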
Details: purified human FXIIa, AMC substrate fluorescence, 2 h; at 10 µM; stronger effect = higher value

Chain of Coagulation factor XII (Homo sapiens) (P00748 20-372 limits assumed): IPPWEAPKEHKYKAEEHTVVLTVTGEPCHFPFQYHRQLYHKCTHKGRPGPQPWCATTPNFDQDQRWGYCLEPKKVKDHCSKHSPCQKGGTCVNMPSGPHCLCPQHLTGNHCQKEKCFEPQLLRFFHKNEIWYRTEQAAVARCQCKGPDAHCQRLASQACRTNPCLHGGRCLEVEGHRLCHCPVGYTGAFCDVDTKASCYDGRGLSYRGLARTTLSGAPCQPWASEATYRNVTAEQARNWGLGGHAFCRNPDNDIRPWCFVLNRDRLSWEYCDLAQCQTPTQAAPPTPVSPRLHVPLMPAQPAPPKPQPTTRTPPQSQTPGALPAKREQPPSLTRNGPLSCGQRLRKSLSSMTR
Chain of Coagulation factor XII (Homo sapiens) (P00748 373-615 limits assumed): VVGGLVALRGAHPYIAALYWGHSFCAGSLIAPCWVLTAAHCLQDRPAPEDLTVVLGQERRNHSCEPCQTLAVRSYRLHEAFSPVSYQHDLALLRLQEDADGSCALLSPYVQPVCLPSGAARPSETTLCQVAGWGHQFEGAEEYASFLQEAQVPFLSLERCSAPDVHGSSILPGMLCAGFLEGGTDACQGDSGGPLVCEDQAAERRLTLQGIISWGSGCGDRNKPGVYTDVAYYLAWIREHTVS

inhibition, inactive:
O=C(O)CCN=C1CCc2ccccc2N1 6.9%
O=C(NCc1ccccc1Cl)c1csc2c1CCCCC2 5.87%
CC1(C)N=C(c2ccccn2)C(C)(C)N1O -0.08%
O=C(NCc1ccco1)C1(c2ccc(Cl)cc2)CCCC1 1.49%
CNC(=O)c1nnc(Cc2ccc(Cl)cc2)o1 2.02%
O=C(c1ccc2c(c1)OCO2)N1CCOCC1 0.77%
CCN1C(=O)/C(=C\N2CCOCC2)SC1=S 7.15%
CC1(C)COC(c2cccn2Cc2ccccc2Cl)=N1 6.11%
O=C(CN1CCSCC1)N/N=C/c1ccc(F)cc1F 13.2%
COc1ccc(Cl)cc1C(=O)NCc1cn(C)nc1C 7.49%
COc1ccc(CNc2ccc3c(c2)CCC3)cc1OC 4.51%
O=C1/C(=C\Nc2ccccc2)CCN1c1ncccn1 11.1%
N#Cc1cccc(NC(=O)CCC2CCCC2)c1 5.6%
O=C(NC1CCCC1)C(c1ccccn1)N(C(=O)c1csnn1)C1CCCC1 (configuration not stated) -12%
Cc1cc(C(F)F)n2nc(C(=O)Nc3ccc(S(=O)(=O)NC45CC6CC(CC(C6)C4)C5)cc3)nc2n1 3.77%
CCOc1ccc(C(O)Cn2c(=N)n(CCN3CCCCC3)c3ccccc32)cc1 (configuration not stated) -17.3%
Cc1cc(C(F)(F)F)n2ncc(-c3ccccc3)c2n1 4.27%
CCC1(CC)Cc2ccccc2-c2nc3ccccc3c(=O)n21 -9.34%
Cc1ccc(NS(=O)(=O)c2c(C)[nH]c(=O)[nH]c2=O)cc1C 5.29%
CC(C)NC(=O)CSc1nnc(COc2ccccc2Cl)o1 6.2%
CCOC(=O)N1CCC(N(CCOC)C(=O)Nc2ccc(C)c(C)c2)CC1 11%
N#C/C(=C\c1ccccc1)c1n[nH]c(Cn2cncn2)n1 3.67%
CCOC(=O)c1cnc(SCc2nc(N)nc(Nc3ccc(OC)cc3)n2)nc1N 2.04%
O=C(N/N=C/C=C/c1ccccc1)C1CC1(c1ccccc1)c1ccccc1 (configuration not stated) 7.46%
CCOc1ccc(NC(=O)N(CC(C)C)CC(C)C)cc1 3.85%
CCC(C)NC(=O)C1CCCN(C(=O)NC2CCCCC2)C1 (configuration not stated) 5.82%
O=C(CC12CC3CC(CC(C3)C1)C2)Nc1ccc2c(c1)COC2=O 3.57%
COc1ccc(C)cc1N(C)C(=O)c1coc(=O)c2ccccc12 1.74%
C=CCNC(=O)C1CC=CCC1C(=O)O (configuration not stated) 5.98%
CC1CC(C)CN(CC(=O)N2c3ccccc3CCc3ccccc32)C1 (configuration not stated) -2.18%
COC(CNC(=O)Cn1ncc2ccsc2c1=O)OC 8.94%
Cc1cccc(C)c1NC(=O)CSc1nnc(-c2ccccc2)n1Cc1ccc2c(c1)OCO2 7.65%
CC1(C)CC(CC(=O)O)C(=O)O1 (configuration not stated) -10.1%
COc1ccccc1-c1nc(C#N)c(N2CCC(C(N)=O)CC2)o1 -1.38%
COc1ccc(Br)cc1CN1CCN(C(=O)c2cccc(OC)c2OC)CC1 6.66%
O=C(CCN1c2ccccc2Sc2ccccc21)Nc1ccccc1 4.62%
COc1ccc(NC(=O)C(CC(C)C)NS(=O)(=O)c2ccc3c(c2)CCN3C(C)=O)cc1OC (configuration not stated) 5.4%
CCOC(=O)c1ccc2c(c1)nc(C)n2CC 2.03%
CCCNC(=O)c1ccc(Cl)c(Cl)c1 3.09%
CCCCc1nnc(NC(=O)CS(=O)(=O)Cc2ccccc2)s1 2.19%
N#C/C(=C(\O)CCl)c1nnc2n1CCCCC2 1.09%
Cc1ccc(-n2nc3c(c2NC(=O)CCC2CCCCC2)CS(=O)C3)cc1 (configuration not stated) 2.44%
